# Test results as given in the supplement of paper PMC6555819.
# How the values were obtained:
# Test in all cases: PBM binding z-score (relative to random genomic background probes); higher = stronger binding; sequences stand for … in GC…GCGATTGACAGCGTAGAATGAAGG
# [1] = system: FXR:RXRa (NR concentration 270 nM, RXRa partner concentration 90 nM)
# How it was run: (§1)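 Each nuclear receptor dimer, without ligand, was incubated for 1 h on custom Agilent 4×180K protein-binding microarrays. Binding was detected with antibodies against each partner (one per run), and scanned fluorescence was regression-normalized. The binding z-scores are referenced to random human genomic background probes.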
# [2] = system: LXRa:RXRa (NR concentration 270 nM, RXRa partner concentration 90 nM)
# How it was run: as §1
# [3] = system: LXRa homodimer (NR concentration 270 nM)
# How it was run: as §1
# [4] = system: LXRb:RXRa (NR concentration 270 nM, RXRa partner concentration 90 nM)
# How it was run: as §1
# [5] = system: LXRb homodimer (NR concentration 270 nM)
# How it was run: as §1
# [6] = system: PPARa:RXRa (NR concentration 270 nM, RXRa partner concentration 90 nM)
# How it was run: as §1
# [7] = system: PPARg:RXRa (NR concentration 180 nM, RXRa partner concentration 90 nM)
# How it was run: as §1
# [8] = system: PPARg:RXRa 270nM:90nM, anti-RXR (NR concentration 270 nM, RXRa partner concentration 90 nM)
# How it was run: as §1
# [9] = system: PPARg:RXRa 30nM:10nM, anti-RXR (NR concentration 30 nM, RXRa partner concentration 10 nM)
# How it was run: as §1
# [10] = system: PPARg:RXRa 90nM:30nM, anti-RXR (NR concentration 90 nM, RXRa partner concentration 30 nM)
# How it was run: as §1
# [11] = system: PPARg:RXRa DBDmut IVT, anti-RXR (DBD mutation: RXRa K156A/R161A, NR concentration 270 nM, RXRa partner concentration 90 nM)
# How it was run: as §1
# [12] = system: PPARg:RXRa IVT, anti-PPARg (NR concentration 270 nM, RXRa partner concentration 90 nM)
# How it was run: as §1
# [13] = system: PPARg DBDmut:RXRa IVT, anti-PPARg (DBD mutation: PPARg1 K132A/R137A, NR concentration 270 nM, RXRa partner concentration 90 nM)
# How it was run: as §1
# [14] = system: PPARg DBDmut IVT, anti-PPARg (DBD mutation: PPARg1 K132A/R137A, NR concentration 270 nM)
# How it was run: as §1
# [15] = system: PPARg homodimer (NR concentration 180 nM)
# How it was run: as §1
# [16] = system: PXR:RXRa (NR concentration 270 nM, RXRa partner concentration 90 nM)
# How it was run: as §1
# [17] = system: PXR homodimer (NR concentration 270 nM)
# How it was run: as §1
# [18] = system: RARa:RXR (NR concentration 270 nM, RXRa partner concentration 90 nM)
# How it was run: as §1
# [19] = system: RARa homodimer (NR concentration 270 nM)
# How it was run: as §1
# [20] = system: RARb:RXRa (NR concentration 270 nM, RXRa partner concentration 90 nM)
# How it was run: as §1
Sequence,PBM binding z-score [1],PBM binding z-score [2],PBM binding z-score [3],PBM binding z-score [4],PBM binding z-score [5],PBM binding z-score [6],PBM binding z-score [7],PBM binding z-score [8],PBM binding z-score [9],PBM binding z-score [10],PBM binding z-score [11],PBM binding z-score [12],PBM binding z-score [13],PBM binding z-score [14],PBM binding z-score [15],PBM binding z-score [16],PBM binding z-score [17],PBM binding z-score [18],PBM binding z-score [19],PBM binding z-score [20]
GATACAGGGTCAGCTAGAGGCCAGAGGATGGAAA,4.5,3.02,-0.423,2.39,-0.64,4.54,3.7,3.5,1.02,2.16,1.05,2.27,0.0573,-0.276,2.33,3.12,-0.127,4.59,0.2,4.17
CAGCCTAGGTCAGGGCTAGTATAGGAGGAACGTT,1.42,0.697,-0.359,0.186,-1.36,1.99,0.77,0.899,-0.0707,0.264,1.32,1.55,-1.23,-0.952,0.47,0.176,-0.363,1.08,-0.159,3.41
GCATATAGGTAATACAAGGTGAAAGTACGATTGT,0.899,2.24,0.263,0.874,-0.16,1.82,1.98,1.86,0.776,1.17,3.58,3.44,1.47,0.563,0.701,0.648,0.0601,1.84,0.78,0.387
TCAGACAGGTGAAGGTAAGTCAGGTACGCAGTCG,0.571,0.454,-0.273,0.356,-0.365,0.993,0.552,2.03,4.06,2.93,2.4,1.07,-0.136,-0.843,1.02,0.265,0.282,0.741,0.234,1.08
TAACCTAGGTCATGGGCCAGTATACCACGCGAAC,5.24,4.78,1.74,3.44,0.868,4.78,5.73,5.21,2.54,4.41,4.06,5.09,1.44,0.97,2.68,2.19,0.195,3.44,1.11,4.08
AGTCAAAGTTCATTAGGTAACGTAAGATTCAGCT,5.94,6.16,5.2,3.29,1.67,4.63,6.37,6.16,3.38,5.54,1.93,4.02,1.72,1.88,3.26,4.83,6.94,3.77,1.92,4.7
TCTTGTAGATCATGCAGGTTAAGAAAGCCTGAGT,0.492,0.415,-0.144,0.657,-0.00581,1.14,-0.222,1.51,2.51,2.08,1.44,0.879,0.847,1.07,0.117,0.641,0.527,0.812,0.221,0.285
GATACAGGGTCAGCTAGAGACCAGAGTATGGAAA,4.21,2.28,-0.37,2.36,-0.416,4.54,3.4,3.33,0.781,2.29,1.1,2.34,0.401,-0.539,1.14,1.89,0.00163,2.98,0.39,3.53
GCTATTAGTTGAACGGGCAACCGAATGATTCTCG,-0.438,-0.312,-0.165,-0.485,-0.496,-0.347,0.352,0.00975,-0.295,-0.0379,0.443,-0.481,-1.02,-0.0789,-0.518,-0.435,-0.664,-0.533,-0.461,0.14
TCGAGTATGTTACCAATGGGGCATTCAGCTTTCT,-0.179,-0.268,-0.402,0.416,-0.279,0.256,-0.157,0.416,1.14,0.894,1.25,0.121,-0.168,-0.0708,-0.422,0.0821,-0.273,0.0781,-0.543,-0.0471
ACTAGTTGGTCTGCTGAGGTCACACACAATTCGG,2.8,2.9,1.91,3.28,0.53,3.39,1.35,1.95,0.572,1.35,0.557,1.95,0.686,1.46,2.32,4.42,1.43,3.73,0.842,3.2
TATTGTAGATCAAGCAGGTTAAGAAAGCCTGAGT,-0.385,0.0261,-0.0497,-0.0709,0.0382,0.359,-0.08,0.334,0.0668,0.218,0.302,1.02,0.542,0.816,0.0743,0.218,-0.248,0.378,0.348,-0.0192
TCATATAGGTAAAAGGTGAAAGACGGTGTGGTAA,2.04,2.03,0.309,2.05,0.213,5.1,9.86,8.73,9.9,10.6,5.58,5.42,1.69,1.75,3.5,1.66,0.734,3.13,1.65,1.91
GTACCAACGTGAATAGGTCGTTGATGAGTAGGCG,-0.282,-0.216,-0.491,-0.2,-0.829,0.267,0.588,-0.017,-0.124,-0.176,-0.261,-0.148,-0.62,-0.461,-0.374,-0.0666,-0.401,0.105,-0.122,-0.00783
